# Assay results from PubChem BioAssay (NCATS).
# Results filed as inconclusive are left out. Entries that show only a call come without a potency. The source made the active and inactive calls. Calls follow the shape of the dose curve; as a rule, active = well fitted curve in the direction sought with a large enough effect; inconclusive = small, poorly fitted or top-dose-only effect, or another doubt; inactive = no such curve, though single readings can be large; an effect the other way counts as inactive or inconclusive.
# Experiments:
# [1] = S16 Schwann cell PMP22 intronic element firefly luciferase assay (AID 624032); conditions: S16 rat Schwann cells, PMP22 element FLuc, 24 h; series mostly up to 57.5 µM; also: nearly all actives have a fitted effect of over 30% in size
# Outline: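 Luciferase reporter of PMP22 intronic-element expression in stably transfected S16 rat Schwann cells, read by ONE-Glo luminescence after 24 h compound exposure at 37 C. Activity scaled between DMSO (0%) and positive-control PTC124; concentration-effect curves quality-classified.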
# [2] = tested on: AA1029; assay: qHTS profiling for inhibitors of Plasmodium falciparum proliferation (AID 504749); also: nearly all actives have a fitted effect of over 60% in size; also: potency is read from the fitted curve at half-maximal effect; conditions: P. falciparum in erythrocytes, SYBR Green DNA, 72 h; series mostly up to 28.7 µM
# Outline: (§1)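 SYBR Green fluorescence of parasite DNA, read after lysis and overnight dark incubation, measured growth over 72 h in erythrocyte culture at 0.3% parasitemia and 2.5% hematocrit. Data normalised to DMSO and 0.29 uM artemisinin, with plate-drift correction.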
# [3] = tested on: CP194; assay: as above; conditions: P. falciparum in erythrocytes, SYBR Green DNA, 72 h; series mostly up to 28.7 µM
# Outline: as §1
# [4] = tested on: CP260; assay: as above; conditions: P. falciparum in erythrocytes, SYBR Green DNA, 72 h; series mostly up to 28.7 µM
# Outline: as §1
# [5] = tested on: CP297; assay: as above; conditions: P. falciparum in erythrocytes, SYBR Green DNA, 72 h; series mostly up to 28.7 µM
# Outline: as §1
# [6] = tested on: CP315; assay: as above; conditions: P. falciparum in erythrocytes, SYBR Green DNA, 72 h; series mostly up to 28.7 µM
# Outline: as §1
# [7] = tested on: DIV14; assay: as above; conditions: P. falciparum in erythrocytes, SYBR Green DNA, 72 h; series mostly up to 28.7 µM
# Outline: as §1
# [8] = tested on: ICS; assay: as above; conditions: P. falciparum in erythrocytes, SYBR Green DNA, 72 h; series mostly up to 28.7 µM
# Outline: as §1
# [9] = tested on: TAB165; assay: as above; conditions: P. falciparum in erythrocytes, SYBR Green DNA, 72 h; series mostly up to 28.7 µM
# Outline: as §1
# [10] = tested on: JCK; assay: as above; conditions: P. falciparum in erythrocytes, SYBR Green DNA, 72 h; series mostly up to 28.7 µM
# Outline: as §1
# [11] = qHTS Assay for Identification of Small Molecule Antagonists for Thrombopoietin (TPO) Signaling Pathway (AID 918); conditions: TPO-dependent cell signaling reporter, antagonist mode; also: potency is read from the fitted curve at half-maximal effect; nearly all actives have a fitted effect of over 60% in size
# Outline: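 Inhibitors of TPO signaling are sought by stimulating IL-3-starved murine Ba/F3 cells (human TPO receptor, Glycoprotein IIb-driven luciferase) with TPO at its EC50 of 26 pM alongside compound. After 24 hrs at 37 C, reporter luminescence is measured.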
# [12] = target: DNA dC->dU-editing enzyme APOBEC-3G (Homo sapiens) (UniProt Q9HC16); assay: qHTS for inhibitors of Vif-A3G interactions: Validation (AID 588379); conditions: Vif-A3G protein interaction assay; series mostly up to 46.1 µM
# Outline: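 Yellow fluorescence (Ex 488, Em 500-530) of Vif-coexpressing HeLa A3G-eYFP cells, scanned by Acumen cytometer, reports blocked A3G degradation. Cells plated at 700/well overnight at 37 deg C before compound addition, then a further overnight compound incubation at 37 deg C.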
# DNA dC->dU-editing enzyme APOBEC-3G (Homo sapiens), sequence (Q9HC16 whole entry, looked up): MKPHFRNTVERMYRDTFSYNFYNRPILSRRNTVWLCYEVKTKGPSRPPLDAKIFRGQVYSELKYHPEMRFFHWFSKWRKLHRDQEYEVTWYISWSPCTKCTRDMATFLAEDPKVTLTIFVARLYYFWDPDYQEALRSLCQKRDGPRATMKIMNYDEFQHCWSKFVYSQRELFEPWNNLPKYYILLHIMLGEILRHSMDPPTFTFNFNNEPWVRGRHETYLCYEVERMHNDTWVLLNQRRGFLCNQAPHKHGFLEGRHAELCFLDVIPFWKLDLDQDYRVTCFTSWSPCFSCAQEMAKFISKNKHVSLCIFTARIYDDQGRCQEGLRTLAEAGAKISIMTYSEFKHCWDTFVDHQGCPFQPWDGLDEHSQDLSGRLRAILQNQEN
smiles,measurement,setting,value
C=C[C@@H]1CN2CC[C@H]1C[C@H]2[C@H](O)c1ccnc2ccccc12,outcome,[1],inactive
same,Potency,[2],0.891 µM (active)
same,Potency,[3],0.849 µM (active)
same,Potency,[4],0.794 µM (active)
same,Potency,[5],0.757 µM (active)
same,Potency,[6],1.2 µM (active)
same,Potency,[7],0.426 µM (active)
same,Potency,[8],0.224 µM (active)
same,Potency,[9],0.355 µM (active)
C[C@@H](Cc1ccc(O)cc1)NC[C@@H](O)c1cc(O)cc(O)c1,outcome,[1],inactive
same,Potency,[2],inactive
same,Potency,[3],inactive
same,Potency,[4],inactive
same,Potency,[5],inactive
same,Potency,[6],inactive
same,Potency,[7],inactive
same,Potency,[8],inactive
same,outcome,[10],inactive
same,Potency,[9],inactive
O=C1C[C@@H]2OCC=C3CN4CC[C@]56c7ccccc7N1[C@@H]5[C@@H]2[C@H]3C[C@H]46 (tested in a mixture with another compound),outcome,[1],inactive
C[C@@H]1O[C@@H](O[C@H]2C[C@@H](O)[C@@]3(CO)[C@H]4[C@H](O)C[C@]5(C)[C@@H](C6=CC(=O)OC6)CC[C@]5(O)[C@H]4CC[C@@]3(O)C2)[C@@H](O)[C@H](O)[C@H]1O,Potency,[2],inactive
same,Potency,[4],inactive
same,Potency,[5],inactive
same,Potency,[7],inactive
same,Potency,[8],inactive
same,outcome,[10],inactive
same,Potency,[9],inactive
CC(=O)c1c(O)c(C)c(O)c(Cc2c(O)c3c(c(C(=O)/C=C\c4ccccc4)c2O)OC(C)(C)C=C3)c1O,Potency,[11],2.51 µM (active)
same,outcome,[12],inactive
CCn1cnc2c(Nc3cccc(Cl)c3)nc(N[C@@H]3CCCC[C@H]3N)nc21,Potency,[11],2.51 µM (active)
